Records with an inconclusive call do not appear. Activity calls are given as the source filed them. Unless noted, calls follow the shape of the dose curve; as a rule, active = well fitted curve in the direction sought with a large enough effect; inconclusive = small, poorly fitted or top-dose-only effect, or another doubt; inactive = no such curve, though single readings can be large; an effect the other way counts as inactive or inconclusive.
Columns and labels:
[1] = qHTS for Inhibitors of the Functional Ribonucleoprotein Complex (vRNP) of Lassa (LASV) Arenavirus: LASV Primary Screen - GLuc reporter signal (AID 1347082; calls by dose curve; tested in HEK293 reporter line; also: nearly all actives have a fitted effect of over 60% in size)
[2] = qHTS for Inhibitors of the Functional Ribonucleoprotein Complex (vRNP) of Lassa (LASV) Arenavirus: Viability assay - alamar blue signal for LASV Primary Screen (AID 1347083; calls by dose curve; tested in HEK293 reporter line; also: nearly all actives have a fitted effect of over 80% in size)
[3] = qHTS for Inhibitors of the Functional Ribonucleoprotein Complex (vRNP) of Lymphocytic Choriomeningitis Arenaviruses (LCMV): Viability assay - alamar blue signal for LCMV Primary Screen (AID 1347085; calls by dose curve; tested in HEK293 reporter line; also: nearly all actives have a fitted effect of over 80% in size)
[4] = target: Nucleoprotein (Lymphocytic choriomeningitis virus (strain Armstrong)) (UniProt P09992); assay: qHTS for Inhibitors of the Functional Ribonucleoprotein Complex (vRNP) of Lymphocytic Choriomeningitis Arenaviruses (LCMV): LCMV Primary Screen - GLuc reporter signal (AID 1347086; calls by dose curve; also: nearly all actives have a fitted effect of over 70% in size)
[5] = Cytotoxicity counterscreen for inhibitors of SARS-CoV-2 cell entry (AID 1645845; calls by dose curve; also: nearly all actives have a fitted effect of over 50% in size)
In short: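 Expi293F/hACE2 cells seeded overnight; cpd pin-transferred in DMSO, 1 h preincubation, + media, 48 h 37 C 5% CO2; ATPLite 1step luminescence; normalized to cells and no cells.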

[6] = Primary qHTS to identify inhibitors of SARS-CoV-2 cell entry (AID 1645846; calls by dose curve; also: nearly all actives have a fitted effect of over 45% in size); details: activity change, negative = inhibition: at 57.1 µM (top of the series) unless noted
In short: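 Using luciferase-reporting pseudoviruses carrying Wuhan-Hu-1 spike, the screen tracks entry into stably ACE2-expressing cells over 48 hr. Activity is expressed relative to spike particles versus particles lacking any fusion protein.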

CRL-7250 = normal cell line; assay: qHTS assay to identify novel small-molecules to repurpose for Merkel cell carcinoma treatment (AID 1296009); details: MCC and control cell lines, CellTiter-Glo viability, 72 h; series mostly up to 92 µM; also: nearly all actives have a fitted effect of over 60% in size
In short: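 qHTS format: cells treated with library compounds in DMSO across 8 (NPC) or 11 (MIPE) concentrations. Readout after 72 hr at 37 degree celsius was CellTiter-Glo luminescence.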

[7] = target: ATP-dependent 6-phosphofructokinase (Trypanosoma brucei brucei) (UniProt O15648); assay: qHTS Validation Assay to Find Inhibitors of T. brucei phosphofructokinase (AID 485368); details: T. brucei PFK enzyme assay, qHTS 7-point titration; at 57.5 µM (top of the series)
In short: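 Activity was read as ADP production by luminescence (ADP-Glo) after 45 min at room temperature. The enzyme was 1.25nM PFK in 0.1M TEA pH 8.0 with 0.5 mM F6P, 0.1mM ATP and 5 mM MgCl2. Compounds were titrated up to 57 uM and % activity normalized to no-enzyme and full-enzyme controls.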

[8] = Inducers of the Endoplasmic Reticulum Stress Response (ERSR) in human glioma: Validation (AID 504836)
In short: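 Stably transfected U87-MG human glioma cells carrying a GRP78-based luminescent sensor were seeded at 1000 cells/well, pin-dosed with compounds and incubated 16 h. Luciferase reagent was then added, and end-point luminescence was read after 10 min at room temperature.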

[9] = target: Ubiquitin carboxyl-terminal hydrolase 1 (Homo sapiens) (UniProt O94782); assay: Inhibitors of USP1/UAF1: Pilot qHTS (AID 504865);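 also: rhodamine fluorescence freed from ubiquitin-rhodamine substrate followed over time; top concentration of the series differs between compounds; nearly all actives have a fitted effect of over 35% in size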
In short: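 Enzyme-free wells gave the negative control, while test wells held 1nM USP1/UAF1 preincubated with compound for 15 min at room temperature. Ub-Rho at 150nM final started the reaction, and fluorescence at 480/540 nm was recorded kinetically.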

[10] = S16 Schwann cell PMP22 intronic element beta-lactamase assay (AID 624044; calls by dose curve; also: nearly all actives have a fitted effect of over 15% in size)
In short: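 Rat S16 Schwann cells with beta-Lac driven by a PMP22 intronic element, compound-treated 24 h at 37 °C. LiveBLAzer FRET B/G read: 460 nm normalized to potassium clavulanate vs DMSO; 535 nm FRET as viability; concentration-effect curves classified.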

[11] = HTS Assay for Allosteric Antagonists of the Human D2 Dopamine Receptor: Hit Validation in HTRF (AID 624455);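 also: stable D1 dopamine receptor cell line scored for blocking the D1 response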
In short: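 Hit validation in cells stably expressing the D1 dopamine receptor, run in HTRF format. Compounds were tested for their ability to inhibit the D1-mediated response.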

[12] = target: Arylsulfatase A (Homo sapiens) (UniProt P15289); assay: qHTS screen for enhancers of Arylsulfatase A (ASA1): LOPAC Validation Assay (AID 720538)
In short: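 Cell-based enhancement test: residual ASA activity in SV40-transformed I179S patient fibroblasts is measured by pNCS turnover (0.5mM final, 14h, room temperature) following 48h compound incubation; higher fluorescence indicates activation.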

Chain of Nucleoprotein (Lymphocytic choriomeningitis virus (strain Armstrong)) (P09992 whole entry, looked up): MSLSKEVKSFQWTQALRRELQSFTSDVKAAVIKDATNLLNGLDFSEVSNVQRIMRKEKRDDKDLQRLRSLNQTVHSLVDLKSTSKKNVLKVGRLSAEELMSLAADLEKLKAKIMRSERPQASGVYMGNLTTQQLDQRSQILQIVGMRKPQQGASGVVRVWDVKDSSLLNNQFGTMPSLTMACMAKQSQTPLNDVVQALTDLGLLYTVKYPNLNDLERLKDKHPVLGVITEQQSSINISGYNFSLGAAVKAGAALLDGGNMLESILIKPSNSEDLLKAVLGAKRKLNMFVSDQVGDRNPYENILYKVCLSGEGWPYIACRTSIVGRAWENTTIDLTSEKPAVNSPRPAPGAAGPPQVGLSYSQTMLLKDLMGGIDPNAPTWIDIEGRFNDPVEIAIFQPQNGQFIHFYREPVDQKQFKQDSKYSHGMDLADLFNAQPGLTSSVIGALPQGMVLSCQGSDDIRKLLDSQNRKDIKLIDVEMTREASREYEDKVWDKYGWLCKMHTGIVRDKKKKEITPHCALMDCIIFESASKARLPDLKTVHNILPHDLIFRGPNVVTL
Chain of Arylsulfatase A (Homo sapiens) (P15289 whole entry, looked up): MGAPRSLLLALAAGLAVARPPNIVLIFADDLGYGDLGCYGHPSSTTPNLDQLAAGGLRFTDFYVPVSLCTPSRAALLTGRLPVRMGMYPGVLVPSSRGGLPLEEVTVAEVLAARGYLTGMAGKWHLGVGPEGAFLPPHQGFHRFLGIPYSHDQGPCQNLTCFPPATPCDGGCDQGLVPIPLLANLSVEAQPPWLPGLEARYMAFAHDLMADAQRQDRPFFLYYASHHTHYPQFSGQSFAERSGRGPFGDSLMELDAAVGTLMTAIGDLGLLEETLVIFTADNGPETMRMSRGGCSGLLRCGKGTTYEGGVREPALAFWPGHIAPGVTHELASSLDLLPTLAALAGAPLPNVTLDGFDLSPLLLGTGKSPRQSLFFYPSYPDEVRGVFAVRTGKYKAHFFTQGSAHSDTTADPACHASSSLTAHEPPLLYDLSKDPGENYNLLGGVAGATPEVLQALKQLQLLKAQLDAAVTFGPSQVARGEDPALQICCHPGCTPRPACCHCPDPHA
Chain of ATP-dependent 6-phosphofructokinase (Trypanosoma brucei brucei) (O15648 whole entry, looked up): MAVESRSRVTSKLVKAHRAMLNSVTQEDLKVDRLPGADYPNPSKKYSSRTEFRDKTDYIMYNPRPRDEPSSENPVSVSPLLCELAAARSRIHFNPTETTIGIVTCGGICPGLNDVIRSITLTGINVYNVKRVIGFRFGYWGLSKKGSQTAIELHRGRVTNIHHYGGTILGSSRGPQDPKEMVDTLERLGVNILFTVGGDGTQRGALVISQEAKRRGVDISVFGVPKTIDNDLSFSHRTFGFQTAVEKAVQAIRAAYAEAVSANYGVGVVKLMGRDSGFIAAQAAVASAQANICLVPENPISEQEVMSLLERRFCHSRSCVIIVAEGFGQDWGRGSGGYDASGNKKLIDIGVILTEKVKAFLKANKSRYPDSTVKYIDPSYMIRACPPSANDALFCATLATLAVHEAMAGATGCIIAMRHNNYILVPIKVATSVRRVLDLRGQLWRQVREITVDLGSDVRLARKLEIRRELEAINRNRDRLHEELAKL
Chain of Ubiquitin carboxyl-terminal hydrolase 1 (Homo sapiens) (O94782 whole entry, looked up): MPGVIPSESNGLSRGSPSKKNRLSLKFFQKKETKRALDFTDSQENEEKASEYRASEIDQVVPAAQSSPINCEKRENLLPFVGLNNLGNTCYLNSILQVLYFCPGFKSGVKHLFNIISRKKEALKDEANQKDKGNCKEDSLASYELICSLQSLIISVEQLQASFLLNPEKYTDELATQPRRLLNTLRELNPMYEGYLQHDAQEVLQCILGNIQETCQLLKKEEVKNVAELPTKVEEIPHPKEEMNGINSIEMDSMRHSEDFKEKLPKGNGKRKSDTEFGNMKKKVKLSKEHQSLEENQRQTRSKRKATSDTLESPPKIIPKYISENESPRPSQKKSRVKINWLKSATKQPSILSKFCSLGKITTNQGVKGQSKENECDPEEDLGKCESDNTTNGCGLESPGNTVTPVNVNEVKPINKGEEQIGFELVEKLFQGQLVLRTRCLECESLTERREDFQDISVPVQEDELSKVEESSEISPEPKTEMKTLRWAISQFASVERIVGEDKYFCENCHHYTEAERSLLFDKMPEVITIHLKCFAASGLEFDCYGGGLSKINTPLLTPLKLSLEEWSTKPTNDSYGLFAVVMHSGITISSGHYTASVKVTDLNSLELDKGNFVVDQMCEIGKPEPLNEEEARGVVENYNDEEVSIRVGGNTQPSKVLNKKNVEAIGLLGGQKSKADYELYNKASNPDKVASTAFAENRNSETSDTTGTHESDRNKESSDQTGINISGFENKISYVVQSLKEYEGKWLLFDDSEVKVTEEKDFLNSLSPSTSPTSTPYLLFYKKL

CC(Cc1ccc(O)c(O)c1)(NN)C(=O)O (stereo not given)
inactive: Potency [1] | Potency [2] | Potency [3] | Potency [4] | Potency [5] | Potency (CRL-7250)
-34.1%: activity change, negative = inhibition [6]

COc1cc2c(cc1OC)C1CC(=O)C(CC(C)C)CN1CC2 (stereo not given)
inactive: outcome [7] | outcome [8] | Potency [9] | Potency [10] | outcome [11] | Potency [12] | Potency [1] | Potency [2] | Potency [3] | Potency [4] | Potency [5] | Potency (CRL-7250)
-3.6%: activity change, negative = inhibition [6]

Source: PubChem BioAssay (NCATS)
